GAA850 FXN act: FXN promoter activators, primary screen, cell-based, luciferase luminescence, HEK293 lucGAA850 | 0.56% of 360,000 active | AID 540364, 2011 | HEK293 lucGAA850 FXN promoter luciferase reporter, 24 h; percent of 10 µM SAHA response | activation, % at 6 µM;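 active = activation above the average of all compounds screened plus 3 SD, cutoff fixed separately per campaign, cut at about 7.5% in these data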
MITF TRPM1 HTS: activators of MITF-driven TRPM1 promoter reporter, primary screen, cell-based, SK-MEL-5, luciferase, single point; 0.75% of 300,000 active; activation, % at 12.5 µM; SK-MEL-5 TRPM1-promoter luciferase, 24 h; % of positive control, neutral wells = 0;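 active = mean activation of at least 80% with every replicate also reaching 80%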
esBAF inh: Bmi1 luciferase reporter increase in mESCs, primary screen, esBAF inhibitor project, mouse ES cells, Bmi1 luciferase knock-in, single point; 24 h; 100% = twice the neutral-well signal; reporter increase, % at 12.5 µM; 2% of 350,000 active; in the data active = activation above about 40%;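 also: a rise in the Bmi1 reporter signal indicates esBAF inhibition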
Wnt bcat act: Wnt/beta-catenin pathway activators, primary screen, cell-based, plate reader, single point; Wnt/beta-catenin reporter cell assay, activator; activation, % at 9.35 µM; 1.2% of 300,000 active; in the data active = activation above about 30%, passing the limit was not always enough
GAA30 counter: GAA30 FXN promoter activators, confirmation, counter-screen for GAA850 frataxin promoter activator project, cell-based, luminescence, HEK293, lucGAA30, triplicate; shares compounds with GAA850 FXN act; HEK293 lucGAA30 FXN promoter luciferase, 24 h; DMSO = 0%, 5 µM ipriflavone = 100%; activation, % at 6 µM; 66% of 1,900 active;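 active = mean activation above the mean of solvent-only control wells plus 3 SD, cut at about 22% in these data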;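 also: counterscreen of GAA850 promoter hits where activity marks nonselective or luminescence artifacts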
GAA850 confirm: FXN GAA850 promoter activators in reporter cells, confirmation, cell-based, luminescence, HEK293 lucGAA850, triplicate; HEK293 lucGAA850 FXN promoter luciferase reporter, 24 h; 100% = activation by SAHA; activation, % at 6 µM; 86% of 1,900 active; shares compounds with GAA850 FXN act;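 active = mean activation above a set limit taken from the primary screen, cut at about 8% in these data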
Each line names hits and unclear results; the compound was inactive in the other large screens (follow-up assays come after a bar, where shown). Only some compounds are listed: those with a hit (about 2.8% of all), similar ones and a draw of the others.

Cc1ccc(S(=O)(=O)N(C)C[C@H]2Oc3ccc(NC(=O)c4ccncc4)cc3CC(=O)N([C@@H](C)CO)C[C@H]2C)cc1	none (no result: GAA850 FXN act, MITF TRPM1 HTS, Wnt bcat act)
N#Cc1ccc(/C=C(\C(=O)C(=O)O)c2ccc3ccccc3n2)cc1	GAA850 FXN act 8.3 | GAA30 counter 131.8 | GAA850 confirm 43.0
CCOC(=O)c1sc(=NC(=O)c2ccccc2Br)n(C)c1C	GAA850 FXN act 11, MITF TRPM1 HTS inconclusive, esBAF inh 58, Wnt bcat act 32 | GAA30 counter 106 | GAA850 confirm 29
CC(C)NC(=O)N(C)C[C@H]1Oc2ncc(C#CC3CCCC3)cc2C(=O)N([C@@H](C)CO)C[C@@H]1C	none (no result: GAA850 FXN act, MITF TRPM1 HTS, Wnt bcat act)
Nc1ccc(Oc2ccc3nc(-c4ccccc4)c(-c4ccccc4)nc3c2)cc1	none (no result: Wnt bcat act)
O=C(N/N=C/c1c[nH]c2ccccc12)c1cccs1	Wnt bcat act 42.6 (no result: MITF TRPM1 HTS, esBAF inh)
C[C@@H]1CN([C@@H](C)CO)C(=O)c2cc(C#Cc3cccc(F)c3)cnc2O[C@@H]1CN(C)Cc1ccccn1	none (no result: GAA850 FXN act, MITF TRPM1 HTS, Wnt bcat act)
CCOC(=O)NC(=O)CSc1nc(C)cc(C)c1C#N	GAA850 FXN act 8.2 | GAA30 counter 102.8 | GAA850 confirm 29.9
C[C@@H]1CN([C@@H](C)CO)C(=O)c2cc(NS(=O)(=O)c3cccs3)ccc2O[C@@H]1CN(C)C(=O)Nc1cccc2ccccc12	none (no result: GAA850 FXN act, MITF TRPM1 HTS, Wnt bcat act)
CCC(=O)Nc1c(C(=O)Nc2ccc3c(c2)OCCO3)oc2ccccc12	GAA850 FXN act 9.8, MITF TRPM1 HTS 97.5, Wnt bcat act 36.4 (no result: esBAF inh) | GAA30 counter 104.0 | GAA850 confirm 32.0
C[C@@H]1CN([C@H](C)CO)C(=O)c2cc(NS(=O)(=O)c3cn(C)cn3)ccc2O[C@@H]1CN(C)Cc1ccc(C(F)(F)F)cc1	none (no result: GAA850 FXN act, MITF TRPM1 HTS, Wnt bcat act)
O=[N+]([O-])c1ccc(-c2cn3ccccc3n2)cc1	GAA850 FXN act 9.2, Wnt bcat act 35 (no result: MITF TRPM1 HTS, esBAF inh) | GAA30 counter 108 | GAA850 confirm 50
CN(C)C(=O)c1ccc(-c2ccc3c(c2)[C@@H]2[C@@H](CCN2C(=O)c2ccc4c(c2)OCO4)[C@H](CO)N3)cc1	none (no result: GAA850 FXN act, MITF TRPM1 HTS, Wnt bcat act)
Cc1cc(Cl)cc2sc(NC(=O)C3CC3)nc12	none
O=C(Nc1ccc2oc(-c3cccc4ccccc34)nc2c1)c1ncn[nH]1	GAA850 FXN act 8.8 (no result: Wnt bcat act) | GAA30 counter 104 | GAA850 confirm 41
CC[C@H](C)[C@H](NS(=O)(=O)c1ccc(C)cc1)C(=O)N1CCC(C(=O)N[C@@H](C)C(=O)O)CC1	none (no result: Wnt bcat act)
CC(=O)N(C)C[C@@H]1Oc2ncc(-c3cccc(F)c3)cc2C(=O)N([C@@H](C)CO)C[C@H]1C	none (no result: GAA850 FXN act, MITF TRPM1 HTS, Wnt bcat act)
Cc1c(C(=O)NCc2ccco2)sc2nc(-c3ccccc3)cn12	GAA850 FXN act 18, esBAF inh 48 (no result: MITF TRPM1 HTS) | GAA30 counter 56 | GAA850 confirm 29
CCOc1ccc(-c2cn3ccccc3n2)cc1[N+](=O)[O-]	GAA850 FXN act 9.2 (no result: esBAF inh) | GAA30 counter 121 | GAA850 confirm 40
O=C(CSCC(=O)Nc1cccc2ccccc12)Nc1cccc2ccccc12	GAA850 FXN act 14 | GAA30 counter 23 | GAA850 confirm inactive
CCOC(=O)c1c(CSc2ccccc2)oc2cc(Br)c(O)c(CN(C)C)c12	GAA850 FXN act 8.2 | GAA30 counter inactive | GAA850 confirm 9.7
Cc1ccc(NC(=O)c2cc3ccccc3o2)nc1	Wnt bcat act 65 (no result: esBAF inh)
CCCNC(=O)Nc1ccc2c(c1)OC[C@H](C)N(CCC(F)(F)F)C[C@H](C)[C@H](OC)CN(C)C2=O	none (no result: GAA850 FXN act, MITF TRPM1 HTS, Wnt bcat act)
C[C@@H]1CN([C@@H](C)CO)C(=O)c2cc(C3=CCCC3)cnc2O[C@@H]1CN(C)Cc1ccccc1F	none (no result: GAA850 FXN act, MITF TRPM1 HTS, Wnt bcat act)
COc1cc(-c2cc3nc(NCc4cccs4)ccn3n2)cc(OC)c1OC	Wnt bcat act inconclusive (no result: MITF TRPM1 HTS)
CC(NS(=O)(=O)c1ccc(Br)cc1)C(c1cccs1)N1CCN(C)CC1 (configuration not stated)	GAA850 FXN act 17.4 (no result: MITF TRPM1 HTS) | GAA30 counter inactive | GAA850 confirm inactive
C=CCn1c(-c2cccs2)nc2nc3ccccc3nc21	GAA850 FXN act 8.1, esBAF inh 46 | GAA30 counter 80 | GAA850 confirm 24
C[C@@H]1CN([C@H](C)CO)C(=O)c2cc(C#CCN(C)C)cnc2O[C@@H]1CN(C)Cc1ccc2c(c1)OCO2	none (no result: GAA850 FXN act, MITF TRPM1 HTS, Wnt bcat act)
O=[N+]([O-])c1cccc(C2=NC(c3ccccc3)CO2)c1 (configuration not stated)	esBAF inh 45, Wnt bcat act inconclusive
CNC(=S)Nc1ccc(-c2nc3ccc(C)cc3s2)cc1	GAA850 FXN act 8.4 | GAA30 counter 114.3 | GAA850 confirm 38.7
COc1cc(CNc2ccc3[nH]c(=O)[nH]c3c2)ccc1OCc1ccccc1Cl	GAA850 FXN act 7.9 | GAA30 counter 35.7 | GAA850 confirm 20.4
COc1ccc2c(c1OC)C(=O)N(c1cccc(C(F)(F)F)c1)C2	GAA850 FXN act 18.1, MITF TRPM1 HTS 120.6, esBAF inh 46.1 (no result: Wnt bcat act) | GAA30 counter 99.2 | GAA850 confirm 38.4
Clc1cccc(OCc2nnc(-c3ccccc3Br)o2)c1	none
O=C1c2ccccc2-c2onc3ccc(Oc4ccccc4)c1c23	GAA850 FXN act 32 | GAA30 counter 51 | GAA850 confirm 40
Cc1c(C=NCCOCc2ccccc2)cnn1C	GAA850 FXN act 10 (no result: esBAF inh, Wnt bcat act) | GAA30 counter inactive | GAA850 confirm 9.0
N/C(=N/OC(=O)c1ccccc1Cl)c1ncc([N+](=O)[O-])s1	GAA850 FXN act 14.5 (no result: MITF TRPM1 HTS, esBAF inh) | GAA30 counter 103.4 | GAA850 confirm 50.7
S=C(c1ccc(-c2ccccc2Cl)o1)N1CCCCC1	GAA850 FXN act 8.6 (no result: esBAF inh, Wnt bcat act) | GAA30 counter 113 | GAA850 confirm 39
Cc1noc(C)c1S(=O)(=O)Nc1ccc2c(c1)CC(=O)N([C@H](C)CO)C[C@@H](C)[C@H](CN(C)C(=O)Nc1ccc(C(F)(F)F)cc1)O2	none (no result: GAA850 FXN act, MITF TRPM1 HTS, Wnt bcat act)
CC(C)(C)n1nc(-c2ccc(F)cc2)c2c(N)ncnc21	GAA850 FXN act 12 (no result: Wnt bcat act) | GAA30 counter 54 | GAA850 confirm 12
C[C@H](CO)N1C[C@H](C)[C@H](CN(C)S(C)(=O)=O)Oc2ccc(NC(=O)CCN3CCOCC3)cc2CC1=O	none (no result: GAA850 FXN act, MITF TRPM1 HTS, Wnt bcat act)
Cc1ccc(NC(=O)c2ccc(OCC3CCCO3)cc2)cc1Cl (configuration not stated)	esBAF inh 78, Wnt bcat act 42 (no result: MITF TRPM1 HTS)

Bioassay records as filed in PubChem.
